Compounds without any hit were thinned out: in the full panel of roughly 83,000, 20% have a hit.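 Cell lines were cultured in 96-well plates, exposed to a single compound concentration, and assessed for percent growth 48 hours later.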 Calls of active or inactive are those of the source. Rule for the calls: active = growth percent below 10; inactive = the rest.
Key:
Test in all cases: NCI-60 one-dose screen, 48 h (100 = growth as untreated, 0 = no growth, -100 = all killed)
Details in all cases: 10 µM unless noted
[1] = test system: SR leukemia
[2] = test system: OVCAR-8 ovarian
[3] = test system: OVCAR-5 ovarian
[4] = test system: OVCAR-4 ovarian
[5] = test system: SK-OV-3 ovarian
[6] = test system: IGROV1 ovarian
[7] = test system: OVCAR-3 ovarian
[8] = test system: HS 578T breast
[9] = test system: NCI/ADR-RES ovarian
[10] = test system: T-47D breast
[11] = test system: BT-549 breast
[12] = test system: MDA-MB-435 melanoma
[13] = test system: MCF7 breast
[14] = test system: HCT-116 colon
[15] = test system: HCC-2998 colon
[16] = test system: KM12 colon
[17] = test system: SW-620 colon

Measured: growth

CCOC(=O)C1=C(C)NC(SCc2nnc(-c3ccc(Cl)cc3)o2)=NC1c1ccc(Cl)cc1Cl (configuration not stated)
inactive: [1] 37.9% | [2] 54.2% | [3] 89% | [4] 52.7% | [5] 90.3% | [6] 43.9% | [7] 62.8% | [8] 67.1% | [9] 54.6% | [10] 47.4% | [11] 89.7% | [12] 69% | [13] 32% | [14] 28.8% | [15] 84.5% | [16] 63.4%

Clc1ccc(-c2nc(NCCc3ccccc3)nc3c(NCCc4ccccc4)cnn23)cc1
active: [4] 7.73%
inactive: [1] 72% | [2] 47.5% | [3] 91.2% | [5] 75.8% | [6] 71.5% | [7] 48.9% | [8] 76.6% | [9] 74.5% | [10] 63.3% | [11] 63.6% | [12] 42.6% | [17] 33.5% | [13] 31.1% | [14] 28.6% | [15] 72.4% | [16] 70%

CCCCCCCCCCCCCCCCCC1=NCCN1C(=O)OCCO
inactive: [2] 19.3% | [3] 68.1% | [4] 28.2% | [5] 61.7% | [7] 76% | [8] 11.6% | [9] 51.4% | [10] 57.3% | [11] 113% | [16] 21.4%
active: [1] -10.5% | [6] -35.3% | [12] -21.2% | [17] -76.8% | [13] -45.6%

COc1ccc(/C=C2\COc3ccc(O)c(O)c3C2=O)c(OC)c1
inactive: [1] 18.9% | [2] 41.5% | [3] 74.1% | [4] 47.3% | [5] 72.7% | [6] 31.3% | [7] 29.4% | [8] 65.5% | [9] 57.8% | [10] 48% | [11] 57.8% | [12] 21% | [17] 64% | [13] 31.2% | [14] 59.4% | [15] 104% | [16] 45%

CCCCS(=O)(=O)Oc1ccc(-c2nc(C)c(C(=O)OCC)s2)cc1C=O
inactive: [2] 45.4% | [3] 94.5% | [4] 75.2% | [5] 109% | [6] 42.6% | [7] 65% | [8] 63.6% | [9] 69% | [10] 80.6% | [11] 72.2% | [12] 37.1% | [17] 30.2% | [13] 35.6% | [15] 94.4% | [16] 57%
active: [1] -14.3% | [14] 8.67%

N#Cc1cnn2c(-c3ccc(Cl)cc3)nc(NC3CC3)nc12
inactive: [1] 86.1% | [2] 102% | [3] 93.9% | [4] 87.2% | [5] 107% | [6] 89.4% | [7] 101% | [8] 101% | [9] 98.8% | [10] 82.4% | [11] 94.2% | [12] 96.8% | [13] 78% | [14] 93.8% | [15] 101% | [16] 98.2%

O=C(Oc1ccc[nH]c1=O)c1cc([N+](=O)[O-])cc([N+](=O)[O-])c1
inactive: [1] 136% | [2] 93.6% | [3] 106% | [4] 110% | [5] 116% | [6] 162% | [7] 113% | [8] 124% | [9] 114% | [10] 109% | [11] 75.6% | [12] 121% | [17] 107% | [13] 96.2% | [14] 103% | [16] 116%

CCOC(=O)c1c(C)[nH]c(C(=O)CCC(=O)OC)c1C
inactive: [1] 92.5% | [2] 103% | [3] 100% | [4] 107% | [5] 101% | [6] 104% | [7] 105% | [8] 124% | [9] 97.9% | [10] 101% | [11] 84.5% | [12] 103% | [13] 98% | [14] 81% | [15] 99.2% | [16] 103%

CCN(CC)CCOc1ccc(/C(=C(\C)c2ccc(F)c(OC)c2)c2ccc(Cl)cc2)cc1
inactive: [2] 17.4% | [3] 40.9% | [4] 26.6% | [5] 54% | [6] 29.7% | [7] 16.6% | [8] 16% | [9] 39.8% | [10] 18.8% | [11] 59.7% | [12] 15%
active: [1] -22.2% | [17] -7.8% | [13] -3.59% | [14] 1.56% | [15] -33.2% | [16] -3.3%

COc1ccc(Cn2cnc3cc(C(=O)Nc4cccc5ccccc45)ccc32)c(OC)c1
active: [1] -17% [30 µM] | [7] -17.8% [30 µM] | [9] 3.4% [30 µM] | [12] -44.5% [30 µM] | [15] 6.79% [30 µM] | [16] 2.44% [30 µM]
inactive: [2] 14.7% [30 µM] | [3] 16.3% [30 µM] | [4] 44.4% [30 µM] | [5] 31% [30 µM] | [6] 14.7% [30 µM] | [8] 29.8% [30 µM] | [10] 59.8% [30 µM] | [11] 30.8% [30 µM] | [13] 11.8% [30 µM] | [14] 10.3% [30 µM]

C=C1C(=O)O[C@H]2[C@H]1CC/C(COC(=O)/C=C\C(=O)NCc1ccc(Cn3c(=O)sn(-c4ccc(Cl)cc4)c3=O)cc1)=C\CC[C@@]1(C)O[C@@H]21
active: [1] -46.3% | [2] -12% | [3] -86.2% | [4] -78.4% | [6] -99.5% | [7] -97.6% | [8] -18.2% | [9] -6.62% | [10] -44.1% | [11] -40.9% | [12] -80.3% | [17] -65.7% | [13] -52% | [14] -66% | [15] -76.8% | [16] -72.7%
inactive: [5] 52.4%

Nc1ccc(-c2cc3c(Nc4ccc(OCc5cccc(F)c5)c(Cl)c4)ncnc3s2)cc1
inactive: [1] 14.5% | [2] 63.1% | [3] 77.9% | [4] 54.8% | [6] 38.2% | [7] 46.6% | [8] 77% | [9] 50.4% | [10] 15.4% | [11] 61.2% | [12] 43.8% | [17] 74.1% | [13] 26.2% | [14] 50.7% | [15] 38.6% | [16] 24%
active: [5] -2.32%

COc1ccc(-c2cc(-c3cc(OC)ccc3OC)[nH]c(=O)c2C#N)cc1
inactive: [1] 14.2% | [2] 56.6% | [3] 116% | [4] 68.9% | [5] 71.6% | [6] 53.3% | [7] 21.3% | [8] 43.5% | [9] 34.2% | [10] 63.8% | [11] 48.7% | [17] 26.7% | [13] 59.5% | [14] 29.9% | [15] 75.9% | [16] 51.4%
active: [12] 1.49%

CC(C)OC(=O)NNC(=O)c1ccncc1
inactive: [1] 104% | [2] 99.1% | [3] 98.5% | [4] 101% | [5] 106% | [6] 98% | [7] 93.4% | [8] 106% | [9] 109% | [10] 106% | [12] 109% | [17] 98.2% | [13] 88% | [14] 97.5% | [15] 119% | [16] 115%

O=[N+]([O-])c1ccc(-c2cc3c(Nc4ccc(Sc5nc6ccccc6s5)c(Cl)c4)ncnc3s2)cc1
inactive: [1] 38.7% | [2] 23.5% | [3] 49.9% | [4] 35.2% | [5] 37.1% | [6] 43.8% | [7] 14.7% | [8] 87.8% | [9] 60.3% | [10] 37.1% | [11] 87.6% | [12] 30.8% | [17] 49.5% | [13] 16.2% | [14] 11.9% | [15] 49.7% | [16] 35.1%
